# Measured values reported in paper PMC5540273 (PLoS ONE, 2017).
# “And” between values parts separate entries of the source, which are not always exact repeats. Equal entries are not always repeated. Where two headings read alike, the source gives them in different places.
# How the values were obtained:
# Conditions in all cases: concentration: 1 μM, replicates: in singlicate, n = 1
# RIPK5 = system: RIPK5
# ROCK1 = system: ROCK1
# ROCK2 = system: ROCK2
# ROS1 = system: ROS1
# [1] = system: RPS6KA4(Kin.Dom.1-N-terminal)
# [2] = system: RPS6KA4(Kin.Dom.2-C-terminal)
# [3] = system: RPS6KA5(Kin.Dom.1-N-terminal)
# [4] = system: RPS6KA5(Kin.Dom.2-C-terminal)
# [5] = system: T1, RSK1(Kin.Dom.1-N-terminal)
# T1 construct: gene RPS6KA1
# [6] = system: T2, RSK1(Kin.Dom.2-C-terminal)
# T2 construct: gene RPS6KA1
# 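Also: KINOMEscan kinase panel screen.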
structure (smiles),measurement,setting,value
N#Cc1c(N2CCOCC2)sc(-c2ccn[nH]2)c1-c1ccc(Cl)cc1,%Inh,RIPK5,15%
same,%Inh,ROCK1,11%
same,%Inh,ROCK2,0%
same,%Inh,ROS1,8%
same,%Inh,[1],0%
same,%Inh,[2],3%
same,%Inh,[3],0%
same,%Inh,[4],7%
same,%Inh,[5],17%
same,%Inh,[6],18%
O=C(NCCCN1CCOCC1)c1cccc(Nc2nccc(Nc3ccc(Oc4ccccc4)cc3)n2)c1 [GW663929],%Inh,RIPK5,7%
same,%Inh,ROCK1,0%
same,%Inh,ROCK2,27%
same,%Inh,ROS1,25%
same,%Inh,[1],0%
same,%Inh,[2],0%
same,%Inh,[3],0%
same,%Inh,[4],32%
same,%Inh,[5],18%
same,%Inh,[6],20%
NCCNS(=O)(=O)c1ccc(-c2ccnc3[nH]ccc23)cc1 [GSK977617],%Inh,RIPK5; 1 µM,3% and 0%
same,%Inh,ROCK2,99.8%
same,%Inh,ROS1; 1 µM,65% and 43%
same,%Inh,[1]; 1 µM,48% and 33%
same,%Inh,[2]; 1 µM,99.2% and 98.5%
same,%Inh,[3]; 1 µM,47% and 33%
same,%Inh,[4]; 1 µM,97.6% and 94.8%
same,%Inh,[5]; 1 µM,62% and 27%
same,%Inh,[6]; 1 µM,63% and 41%
COC(=O)Nc1nc2cc(Oc3ccc(NC(=O)Nc4cc(F)ccc4F)cc3)ccc2[nH]1.Cl [GW701424],%Inh,RIPK5,0%
same,%Inh,ROCK1,52%
same,%Inh,ROCK2,67%
same,%Inh,ROS1,0%
same,%Inh,[1],0%
same,%Inh,[2],0%
same,%Inh,[3],24%
same,%Inh,[4],43%
same,%Inh,[5],0%
same,%Inh,[6],0%
Cc1ccc(C(=O)NCC(N)=O)cc1-n1c(C)cc(OCc2ccc(F)cc2F)c(Br)c1=O,%Inh,RIPK5,0%
same,%Inh,ROCK1,0%
same,%Inh,ROCK2,0%
same,%Inh,ROS1,20%
same,%Inh,[1],0%
same,%Inh,[2],0%
same,%Inh,[3],20%
same,%Inh,[4],15%
same,%Inh,[5],3%
same,%Inh,[6],0%
NS(=O)(=O)c1cccc(-c2ccc3ncc(N4CCOCC4)nc3c2)c1 [GSK1535721],%Inh,RIPK5,8%
same,%Inh,ROCK1,0%
same,%Inh,ROCK2,0%
same,%Inh,ROS1,2%
same,%Inh,[1],4%
same,%Inh,[2],0%
same,%Inh,[3],8%
same,%Inh,[4],13%
same,%Inh,[5],0%
same,%Inh,[6],6%
Cc1nnc(-c2ccc3ncc(-c4ccc(S(C)=O)cc4)n3c2)o1 (stereo not shown),%Inh,RIPK5,21%
same,%Inh,ROCK1,28%
same,%Inh,ROCK2,9%
same,%Inh,ROS1,0%
same,%Inh,[1],0%
same,%Inh,[2],9%
same,%Inh,[3],0%
same,%Inh,[4],2%
same,%Inh,[5],0%
same,%Inh,[6],27%
O=C(NCCNc1ccnc(Nc2ccc(F)cc2)n1)c1cc2ccccc2s1 [GSK1379874],%Inh,RIPK5,0%
same,%Inh,ROCK1,29%
same,%Inh,ROCK2,30%
same,%Inh,ROS1,15%
same,%Inh,[1],0%
same,%Inh,[2],0%
same,%Inh,[3],4%
same,%Inh,[4],0%
same,%Inh,[5],26%
same,%Inh,[6],0%
C[C@@H](Oc1cc(-n2cnc3ccc(NC(=O)NC(C)(C)C)cc32)sc1C(N)=O)c1ccccc1Cl [GSK346294],%Inh,RIPK5,10%
same,%Inh,ROCK1,4%
same,%Inh,ROCK2,17%
same,%Inh,ROS1,33%
same,%Inh,[1],11%
same,%Inh,[2],0%
same,%Inh,[3],13%
same,%Inh,[4],14%
same,%Inh,[5],0%
same,%Inh,[6],15%
CSc1ccc(-c2cc3ncnc(SCC(=O)O)c3s2)cc1,%Inh,RIPK5,0%
same,%Inh,ROCK1,0%
same,%Inh,ROCK2,0%
same,%Inh,ROS1,3%
same,%Inh,[1],0%
same,%Inh,[2],0%
same,%Inh,[3],0%
same,%Inh,[4],0%
same,%Inh,[5],9%
same,%Inh,[6],12%
O=c1cc(N2CCOCC2)nc2n(Cc3cccc4ccccc34)ccn12 [GSK2333389],%Inh,RIPK5,0%
same,%Inh,ROCK1,0%
same,%Inh,ROCK2,19%
same,%Inh,ROS1,0%
same,%Inh,[1],12%
same,%Inh,[2],0%
same,%Inh,[3],0%
same,%Inh,[4],0%
same,%Inh,[5],0%
same,%Inh,[6],0%
NCC(NC(=O)c1cc(-c2cn[nH]c2)c(-c2ccnc3[nH]ccc23)s1)c1ccccc1.O=C(O)C(F)(F)F.O=C(O)C(F)(F)F (stereo not shown) [GSK1325775],%Inh,RIPK5,16%
same,%Inh,ROCK1,100%
same,%Inh,ROCK2,99.9%
same,%Inh,ROS1,0%
same,%Inh,[1],47%
same,%Inh,[2],43%
same,%Inh,[3],13%
same,%Inh,[4],60%
same,%Inh,[5],24%
same,%Inh,[6],5%
COc1cc2c(cc1OCCN1CCN(C)CC1)ncc1c3ccc(C#N)cc3[nH]c21,%Inh,RIPK5,33%
same,%Inh,ROCK1,98.1%
same,%Inh,ROCK2,99.4%
same,%Inh,ROS1,0%
same,%Inh,[1],0%
same,%Inh,[2],0%
same,%Inh,[3],0%
same,%Inh,[4],71%
same,%Inh,[5],0%
same,%Inh,[6],26%
Cl.Cl.Cl.Fc1ccc(-c2ncn(C3CCNCC3)c2-c2ccnc(Nc3ccccc3)n2)cc1 [SB-238039],%Inh,RIPK5; 1 µM,82% and 61%
same,%Inh,ROCK1; 1 µM,27% and 0%
same,%Inh,ROCK2; 1 µM,32% and 9%
same,%Inh,ROS1,0%
same,%Inh,[1]; 1 µM,16% and 4%
same,%Inh,[2]; 1 µM,0% and 4%
same,%Inh,[3]; 1 µM,36% and 11%
same,%Inh,[4]; 1 µM,23% and 0%
same,%Inh,[5],0%
same,%Inh,[6]; 1 µM,64% and 35%
O=c1cc(N2CCOCC2)nc2n(Cc3cccc(F)c3)ccn12 [GSK2297430],%Inh,RIPK5,0%
same,%Inh,ROCK1,0%
same,%Inh,ROCK2,27%
same,%Inh,ROS1,24%
same,%Inh,[1],19%
same,%Inh,[2],0%
same,%Inh,[3],26%
same,%Inh,[4],0%
same,%Inh,[5],0%
same,%Inh,[6],0%
COc1cc2ncn(-c3cc(OCc4sccc4Cl)c(C(N)=O)s3)c2cc1OC [GSK448459],%Inh,RIPK5,0%
same,%Inh,ROCK1,26%
same,%Inh,ROCK2,23%
same,%Inh,ROS1,6%
same,%Inh,[1],13%
same,%Inh,[2],0%
same,%Inh,[3],5%
same,%Inh,[4],0%
same,%Inh,[5],12%
same,%Inh,[6],0%
CC(=O)Nc1ccc(COc2ccc(Nc3ccnc4cc(-c5ccccn5)ccc34)cc2)cc1.Cl [GW440148],%Inh,RIPK5,0%
same,%Inh,ROCK1,14%
same,%Inh,ROCK2,7%
same,%Inh,ROS1,0%
same,%Inh,[1],0%
same,%Inh,[2],0%
same,%Inh,[3],1%
same,%Inh,[4],20%
same,%Inh,[5],7%
same,%Inh,[6],33%
Cc1c(Cn2c(C)nn3c(=O)cc(N4CCOC(C)C4)nc23)cccc1C(F)(F)F (stereo not shown) [GSK2344444],%Inh,RIPK5,0%
same,%Inh,ROCK1,0%
same,%Inh,ROCK2,10%
same,%Inh,ROS1,14%
same,%Inh,[1],21%
same,%Inh,[2],0%
same,%Inh,[3],0%
same,%Inh,[4],0%
same,%Inh,[5],0%
same,%Inh,[6],6%
CCn1cnc2c(N)ncnc21 [GW345098],%Inh,RIPK5,38%
same,%Inh,ROCK1,12%
same,%Inh,ROCK2,22%
same,%Inh,ROS1,0%
same,%Inh,[1],5%
same,%Inh,[2],25%
same,%Inh,[3],0%
same,%Inh,[4],0%
same,%Inh,[5],7%
same,%Inh,[6],11%
Cl.Nc1ncnc2occ(-c3ccc(NC(=O)Nc4cc(C(F)(F)F)ccc4F)cc3)c12 [SB-707548],%Inh,RIPK5,28%
same,%Inh,ROCK1,38%
same,%Inh,ROCK2,74%
same,%Inh,ROS1,50%
same,%Inh,[1],48%
same,%Inh,[2],0%
same,%Inh,[3],63%
same,%Inh,[4],16%
same,%Inh,[5],18%
same,%Inh,[6],30%
